# The list is not random: actives were taken first. Their share in the collection is about 0.9%.
# SRC3 TRFRET art – TR-FRET artefact, counter-screen to PPARgamma/SRC-3 agonist assay; actives 0.39% (n = 99,000); TR-FRET ratio at 8 µM; PPARgamma/SRC-3 format; active compounds read high
# PPARg SRC1 recr – PPARgamma-driven SRC-1 recruitment agonism. P37231. PPARgamma-SRC-1 coactivator recruitment biochemical assay. activation, % at 8 µM. actives 0.41% (n = 200,000). AID 631; in the data active = activation above about 19%
# Target sequence (P37231 whole entry, looked up): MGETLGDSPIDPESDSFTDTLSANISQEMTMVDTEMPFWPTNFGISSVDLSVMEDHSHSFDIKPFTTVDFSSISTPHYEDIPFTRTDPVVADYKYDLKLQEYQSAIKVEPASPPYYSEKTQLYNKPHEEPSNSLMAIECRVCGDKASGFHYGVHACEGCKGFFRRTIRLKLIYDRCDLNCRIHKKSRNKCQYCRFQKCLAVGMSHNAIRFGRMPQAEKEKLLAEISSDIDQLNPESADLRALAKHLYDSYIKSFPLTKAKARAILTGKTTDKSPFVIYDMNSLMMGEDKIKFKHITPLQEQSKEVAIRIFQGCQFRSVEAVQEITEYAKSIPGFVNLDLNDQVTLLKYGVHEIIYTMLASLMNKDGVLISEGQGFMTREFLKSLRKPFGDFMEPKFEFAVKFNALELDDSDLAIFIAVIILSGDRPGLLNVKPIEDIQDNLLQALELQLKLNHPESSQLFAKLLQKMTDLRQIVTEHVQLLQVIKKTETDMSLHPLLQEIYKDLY
# TR-FRET SRC-2 ct – counter-screen for PPARgamma SRC-2 recruitment agonists: TR-FRET artefact; active compounds read high; TR-FRET ratio at 8 µM; actives 0.4% (n = 200,000); AID 1049
# PPARg SRC2 recr – promotes SRC-2 coactivator recruitment by human PPARgamma; P37231; AID 1032; actives 0.34% (n = 200,000); PPARgamma LBD-SRC-2 recruitment, biochemical; activation, % at 8 µM; in the data active = activation above about 22%
# SRC1 TRFRET art – counter-screen for PPARgamma SRC-1 recruitment agonists: TR-FRET artefact. TR-FRET ratio at 8 µM. TR-FRET detection artefact counter-screen, emission ratio; active compounds read high. actives 0.34% (n = 99,000). AID 1051; in the data active = TR-FRET ratio above about 2300
# PPARg SRC3 recr – PPARgamma-driven SRC-3 recruitment agonism | P37231 | biochemical PPARgamma/SRC-3 coactivator recruitment assay | activation, % at 8 µM | actives 0.26% (n = 200,000) | AID 731; in the data active = activation above about 23%
# A number is an active result; n = inactive; x = not tested or not shown. Cut-off read from the data, not from the text of the source, unless noted: active = TR-FRET ratio above about 2000; inactive = the rest.
SMILES,SRC3 TRFRET art,PPARg SRC1 recr,TR-FRET SRC-2 ct,PPARg SRC2 recr,SRC1 TRFRET art,PPARg SRC3 recr
O=C(C1=C(O)C(=O)N(CC2CCCO2)C1c1cccnc1)c1ccco1 (stereo not drawn),x,n,n,n,x,n
c1ccc(CCn2cnc3ccccc32)cc1,n,n,n,n,n,n
CC(C)C(C)(C#N)NC(=O)CSc1nc2scc(-c3ccco3)c2c(=O)n1-c1ccccc1 (stereo not drawn),x,n,2013,n,x,n
O=C(CSC1=NCCS1)N1CCN(c2ccc(Cl)cc2)CC1,x,n,n,n,x,n
Cc1cccc(OCCOc2ccccc2C=C(C#N)C#N)c1,n,n,n,n,n,n
CCc1nnc(NC(=O)CSc2ncnc3c2oc2ccccc23)s1,x,86,n,n,x,n
CC(=O)Nc1cccc(NC(=O)c2cc(-c3cccnc3)nc3ccc(Br)cc23)c1,x,n,n,n,x,n
NC(=O)COC(=O)CSc1ccc2ccccc2c1,n,n,n,n,n,n
O=C(COC(=O)CSCc1ccccc1)NCc1ccccc1,n,n,n,n,n,n
CC(C)OCCCNC(=O)c1ccc2c(c1)ncn2C1CCCC1,n,n,n,n,n,n
COC(=O)c1ccc(C(=O)OC)c(NC(=O)CCC(=O)O)c1,x,n,n,n,x,n
COc1ccc(N2CCN(Cc3nc(N)nc(Nc4ccccc4OC)n3)CC2)cc1,x,n,n,n,x,n
O=C(Nc1cccnc1)c1cc(-c2ccc3c(c2)OCO3)on1,x,n,1992,n,x,n
O=C(NCc1ccccn1)c1cc(-c2ccc(-c3ccccc3)cc2)nc2ccccc12,2387,n,n,n,n,n
Cc1cc(C)c(C#N)c(SCc2cc3c(cc2Cl)OCO3)n1,x,n,2388,56,x,n
CCOC(=O)c1c(NC(=O)CSc2nnc(-c3ccc(C)cc3)o2)sc(C(C)=O)c1C,x,n,n,n,x,n
Cc1cc(C)c(C#N)c(N)n1,n,n,n,n,n,n
CCOC12NC(=O)CC(=O)N1C(c1ccccc1)=CS2 (stereo not drawn),2220,n,n,n,n,n
N#Cc1cnn(-c2nc(SCc3ccccc3)nc3sc4c(c23)CCCC4)c1N,x,n,2441,n,x,n
CCN(C(=O)c1cccs1)c1nc(-c2ccc(OC)cc2)cs1,2437,n,n,n,n,n
COC(=O)c1ccc2c(c1)SC1=C(CCCC1=O)N2,x,n,2074,n,x,n
O=C(O)c1ccc(N2C(=O)/C(=C/C=C/c3ccccc3)SC2=S)cc1,n,n,n,n,n,n
CCOCCCNc1nc2c(c(=O)n(C)c(=O)n2C)n1CCCc1ccccc1,x,n,n,n,x,n
CCOC(=O)c1sc2nccc(N(C)C)c2c1N=CN(C)C,x,n,n,n,x,27
O=[N+]([O-])c1ccccc1-c1ccc(C(=S)N2CCCC2)o1,n,n,1992,n,n,n
SMILES,SRC3 TRFRET art,PPARg SRC1 recr,TR-FRET SRC-2 ct,PPARg SRC2 recr,SRC1 TRFRET art,PPARg SRC3 recr
COC(=O)Cn1c(=NC(=O)c2cc(-c3cccs3)nc3ccccc23)sc2cc(S(N)(=O)=O)ccc21,n,n,n,n,n,n
O=C(NCCCN1CCCC1=O)c1ccc2c(c1)ncn2C1CCCCC1,n,n,n,22,n,n
COc1ccc(-c2cc(C(=O)O)no2)cc1,n,n,n,n,n,n
COc1cc(CNC2CCCCCC2)cc(OC)c1O,x,n,n,n,x,n
CC(C)C1CC(C(F)(F)F)n2nc(C(=O)O)cc2N1 (stereo not drawn),n,n,2157,n,n,n
O=C(COC(=O)CCN1C(=O)c2cccc([N+](=O)[O-])c2C1=O)NCc1ccccc1,n,n,1993,n,n,n
COC(=O)C1=C(N)Oc2cc(C)n(CCN3CCOCC3)c(=O)c2C1c1cccnc1 (stereo not drawn),x,n,n,n,x,n
Cc1ccc2c(ccc(=S)n2C)c1,2121,n,n,n,n,n
COc1ccccc1NC(=O)C1=C(C)NC(SCC(=O)c2ccccc2)=C(C#N)C1c1ccco1 (stereo not drawn),x,n,2496,n,x,n
CCOc1cccc(C2C(C(=O)c3ccc(C)o3)=C(O)C(=O)N2Cc2ccncc2)c1 (stereo not drawn),x,n,n,n,x,n
CCCCn1c(-c2cc(Cl)ccc2OC)n[nH]c1=S,x,n,n,22,x,n
CSc1nc2ccc3nc(NC(=O)c4ccc(Cl)s4)sc3c2s1,x,n,n,n,x,n

# High-throughput results (PubChem)
